In publication PMC4552634, “A New Set of Chemical Starting Points with Plasmodium falciparum Transmission-Blocking Potential for Antimalarial Drug Discovery” (PLoS ONE, 2015):
The campaign covered roughly 13,000 compounds. About 3,200 (25%) showed an effect of 50% or more. Some of the results follow.

The molecules below were run on P. falciparum stage V gametocytes. Details: 48 h, 5 µM; inhibitor.
Parameters: BacTiter-Glo ATP luminescence viability of purified stage V gametocytes in 384-well plates, per cent inhibition versus DMSO

SMILES | % Inhibition
CCCCCCN1CCC(NCc2cccc([N+](=O)[O-])c2)CC1 [TCMDC-141205] | 32.34%
CC(C)(C)C(=O)Nc1ccc(N2CCN(C(c3ccccc3)c3ccccc3)CC2)c(Cl)c1 [TCMDC-133713] | 36.59%
Fc1ccc2nc(-c3ccc(-c4cccc(CN5CCN(CCN6CCOCC6)CC5)c4)cc3)[nH]c2c1 [TCMDC-133936] | -11.53%
CC(C)COc1ccc(Cl)cc1Cc1ccc(-c2nc3ccc(C(F)(F)F)cc3[nH]2)o1 [TCMDC-136563] | 61.92%
Fc1cccc(COc2ccc(Nc3ncnc4sc(C#C[C@H]5CC[C@H](CNCC(F)(F)F)N5)cc34)cc2Cl)c1 [TCMDC-135422] | -57.82%
Cc1ccc(NC(=O)NC2CCN(CCCCCNC(=O)C3CC3c3ccc(Cl)c(Cl)c3)CC2)cc1 (stereo not drawn) [TCMDC-136247] | -44.45%
O=c1[nH]c2ccc3[nH]cccc3c2c1C=Nc1ccc(N2CCN(CCO)CC2)cc1 [TCMDC-138634] | -29.23%
O=C(NCCc1cccc(Cl)c1Cl)c1ccc(N2CCN(c3ccncc3)CC2)nc1 [TCMDC-134587] | 10.14%
CC(C)(CNC(=O)[C@H]1CCCN1)c1nc(-c2ccc(Cl)c(O)c2)c(-c2ccncc2)[nH]1 [TCMDC-141060] | -63.79%
C/C=C/COc1ccc2ccccc2c1CNCCCCCCCCNCc1c(OC/C=C/C)ccc2ccccc12 [TCMDC-137844] | 118.6%
COc1ccccc1-n1c(SCC(=O)Nc2ccccc2F)nc2cccnc21 [TCMDC-123647] | 7.521%
O=C(/C=C/c1ccc(Cl)c(Cl)c1)NCCCCCN1CCCC(C(=O)Nc2ccc(Cl)c(Cl)c2)C1 (stereo not drawn) [TCMDC-136126] | 74.26%
CNC(=O)COc1ccc(Nc2nnc(-c3ccc(C)c(S(=O)(=O)NCC4CCCO4)c3)c3ccccc23)cc1 (stereo not drawn) [TCMDC-125616] | 3.105%
Cc1nc2ccc3ccc(CN(C)c4ccc(C(=O)N[C@@H](CCC(=O)O)C(=O)O)cc4)cc3c2c(=O)[nH]1 [TCMDC-138089] | 24.11%
CN(C)CCNCc1cccc(-c2ccc3c(Nc4cc(O)c(Cl)cc4F)ccnc3c2)c1 [TCMDC-138413] | 57.17%
CCCNCc1ccc(-c2ccc(CN(CCOC)C(=O)[C@H]3CCCO3)cc2)nc1 [TCMDC-141530] | 80.98%
Cc1cc(N)c2cc(NC(=O)c3cccc4ccccc34)ccc2n1 [TCMDC-139378] | 63.27%
CC(C)(C)c1ccc(CNC(=O)c2cc(CNC3CCNCC3)ccc2O)cc1 [TCMDC-140775] | 70.98%
C=CCn1c(Sc2ccc(C#N)c([N+](=O)[O-])c2)nnc1-c1cccc(Cl)c1 [TCMDC-135595] | 80.55%
Cc1cccc(C(=O)Nc2ccnc(N3CCC(N(C)Cc4ccccc4)CC3)c2)c1 [TCMDC-135001] | -20.99%
Clc1ccc(Nc2nc3ccc(Cl)cc3nc2Nc2ccc(Cl)cc2)cc1 [TCMDC-137772] | 143.7%
CCCCCC(C)C(C)c1cc(O)c2c(c1)OC(C)(C)CC2(O)c1ccnn1C (stereo not shown) [TCMDC-131795] | -1.098%
CS(=O)(=O)c1ccc2nc(NC(=O)c3csnn3)sc2c1 [TCMDC-125074] | 49.99%
O=S(=O)(Nc1cccc(CCN2CCC(N3CCCCC3)CC2)c1)c1ccc(-c2ccccc2)cc1 [TCMDC-134071] | 47.75%

SMILES | % Inhibition
COc1cc(-c2cc3cc(Cl)c(Cl)cc3[nH]2)ccc1C(=O)NC1CCN(Cc2ccccc2)CC1 [TCMDC-141288] | -32.17%
CC[C@H](C)CNC(=O)c1cccc(-c2ccc(CN3CCC(N4CCCC4)CC3)cc2)n1 [TCMDC-134249] | 57.67%
C#CCN(Cc1cc2c(=O)[nH]c(N)nc2cc1C)c1ccc(C(=O)N[C@@H](CCC(=O)O)C(=O)O)cc1 [TCMDC-132041] | 1.845%
Cc1cccc2nc(-c3ccc(-c4cccc(NC(=O)CN5CCN(C)CC5)c4)s3)[nH]c12 [TCMDC-136988] | 20.22%
COc1cccc2cc(C(=O)N[C@@H](CC(C)C)C(=O)N[C@H](C=NN3CCOC3=O)CC(C)C)oc12 [TCMDC-136064] | 12.6%
COc1ccc(-n2nc(C(=O)NCc3ccccc3OC)c3ccccc3c2=O)cc1 [TCMDC-125443] | -5.134%
CCNc1cc(C(=O)N[C@@H](Cc2ccccc2)[C@H](O)CNC(C)(C)CCCC(C)C)cc(N2CCCCS2(=O)=O)c1 [TCMDC-135211] | 24.29%
CCN1CCC(N(Cc2ccc(-c3ccc(C(F)(F)F)cc3)cc2)C(=O)Cn2c(CCc3cccc(F)c3F)cc(=O)c3c2CCC3)CC1 [TCMDC-141265] | 65.76%
CC(C)c1ccc(C(NC(=O)C2CCCCC2)c2ccc3cccnc3c2O)cc1 (stereo not drawn) [TCMDC-125560] | 15.44%
CC(=O)N(C)c1cccc(C(=O)Nc2ccc(-c3cccc(-c4nc5ccc(C(F)(F)F)cc5[nH]4)c3)cc2)c1 [TCMDC-137070] | -32.74%
CC(C)(CNC(=O)[C@@H]1CCCCN1)c1nc(-c2ccc(Cl)c(O)c2)c(-c2ccncc2)[nH]1 [TCMDC-141079] | -69.36%
CC1=C(C(=O)Nc2ccc(Cl)cc2)C(c2ccncc2)n2nc(C(F)(F)F)nc2N1 (stereo not shown) [TCMDC-124419] | -9.933%
Cc1ccc2c(c1)c(-c1ccccc1)c(-c1ccccc1)n2CC(O)CN1CCN(CC=Cc2ccccc2)CC1 (stereo not drawn) [TCMDC-123998] | 27.39%
NC1CCN(Cc2cccc(-c3ccc(-c4nc5ccccc5[nH]4)cc3)c2)C1 (stereo not shown) [TCMDC-133846] | 28.29%
O=C(Cc1ccc(-n2cnnn2)cc1)N(Cc1cncn1Cc1cccc(C(F)(F)F)c1)CC1CC1 [TCMDC-132461] | 5.053%
O=C(/C=C/c1ccc(Cl)c(Cl)c1)Nc1cccc(CN2CCC(c3c[nH]c4ccccc34)CC2)c1 [TCMDC-139600] | 0.6115%
FC(F)(F)c1cc(CNCCCNc2nc3ccncc3[nH]2)ccc1Cl [TCMDC-140508] | -5.854%
Oc1c(C=Nn2cnnc2)sc2ccccc12 [TCMDC-125759] | -2.761%
CC(C)Cc1c(O)nc(SCCN2CCOCC2)[nH]c1=O [TCMDC-125767] | 17.13%
O=C(Nc1cc(=O)[nH]c2nc(-c3ccccc3)nn12)C1CCCCC1 [TCMDC-125474] | 2.661%
CC(c1cccc(S(=O)(=O)NCc2cccc(C(F)(F)F)c2)c1)N1CCC(N2CCCCC2)CC1 (stereo not shown) [TCMDC-133565] | 5.245%
O=C(NCCN1CCCC1)c1ccc(-c2ccc(-c3nc4cc(C(F)(F)F)ccc4[nH]3)s2)cc1 [TCMDC-132315] | 12.27%
c1ccc(-c2cccc(-c3ccccn3)n2)nc1 [TCMDC-123985] | -15.75%
CN(C)CCCOc1ccc(CN2CCC(c3c[nH]c4ccc(NCC5CCCCC5)cc34)CC2)cc1 [TCMDC-140737] | 96.97%

SMILES | % Inhibition
N=C(NCCCCC1CCCCC1)c1cccc(C(=N)NCCCCC2CCCCC2)n1 [TCMDC-137452] | 115.6%
Cc1cc(C)c2nc(N3CCC(C(=O)NCCCN4CCC(N5CCCCC5)CC4)CC3)sc2c1 [TCMDC-124448] | 62.4%
NC(N)=NN=Cc1ccc2ccc3ccccc3c2c1 [TCMDC-137902] | 101.6%
CC(C)(C)c1ccc(NC(=O)c2ccc(CN3CCCN(Cc4ccsc4)CC3)cc2)cc1 [TCMDC-136445] | -5.74%
COc1ccc2nc3cc(Cl)ccc3c(NCCNCC(O)CO)c2n1 (stereo not shown) [TCMDC-137938] | 74.53%
O=C(/C=C/c1ccc(Cl)c(Cl)c1)NCCCCCCN1CCN(C(=O)Nc2ccc(OC(F)F)cc2)CC1 [TCMDC-135834] | -53.7%
CCOC(=O)NC1=NC(C)(C)N(OCc2cccc3c2ccc2ccccc23)C(NC(=O)OCC)=N1 [TCMDC-131339] | 9.295%
O=C(O[C@H]1CN[C@H](C#Cc2cc3ncnc(Nc4ccc5c(ccn5S(=O)(=O)c5cccs5)c4)c3s2)C1)N1CCOCC1 [TCMDC-134691] | 26.92%
CCc1c[nH]c2c(N3CCCS3(=O)=O)cc(C(=O)N[C@@H](Cc3ccccc3)[C@H](O)CNC3CCCCC3)cc12 [TCMDC-135169] | 49.22%
C/C=C/C=C/C1=NCCc2cc(OCCC)ccc21 [TCMDC-137442] | 112.8%
CN1CCN(CCNc2c3ccccc3nc3c2ccc2ccccc23)CC1 [TCMDC-137723] | 92.22%
CCOc1cc(C(=O)N[C@@H](Cc2ccccc2)[C@H](O)CNCc2cccc(OC)c2)cc(N2CCCCS2(=O)=O)c1 [TCMDC-134521] | -19.61%
CN(C)c1ccc(C=C2SC(=O)NC2=Nc2ccccc2)cc1 [TCMDC-123738] | 34.75%
CC(=O)c1c(Cc2ccccc2Cl)c[nH]c1C [TCMDC-125433] | -14.2%
O=C(NC1CCN(c2ccnc(Nc3ccc(F)cc3)n2)C1)c1cc2ccccc2s1 (stereo not shown) [TCMDC-133599] | 10.95%
CCN(CC)CCOc1ccc(Nc2ncc3cc(-c4c(Cl)cccc4Cl)c(=O)n(C)c3n2)cc1 [TCMDC-140940] | 0.9022%
COc1ccc(C2c3ccccc3-c3nc(N)nc(N)c3C2C)cc1 (stereo not drawn) [TCMDC-137992] | 31.51%
Cc1cc(CNCCCCCCNCc2cccc([N+](=O)[O-])c2)ccc1O [TCMDC-140413] | 32.63%
CCC1CN(CCCn2c3ccccc3c3ccccc32)C(CC)CN1 (stereo not shown) [TCMDC-138116] | 25.71%
CCCn1cc2c(ccc3nc(N)nc(N)c32)n1 [TCMDC-137858] | 22.58%
COc1ccccc1N1CCN(C(C(=O)NCc2ccc3c(c2)OCO3)c2ccc3c(c2)OCCCO3)CC1 (stereo not shown) [TCMDC-135675] | -10.78%
CC(C)C[C@@H](NC(=O)NC1CCC(CCN2C3CCC2CC(OC(=O)C(CO)c2ccccc2)C3)CC1)C(O)(c1ccccc1)c1ccccc1 (stereo partly shown) [TCMDC-136459] | 3.057%
